Experimental data from PubChem BioAssay (NCATS).
Inconclusive results are not listed. Values without a mark were called inactive. Calls of active or inactive are those of the source. Calls follow the shape of the dose curve; as a rule, active = well fitted cell-killing curve with a large enough effect; inconclusive = small, poorly fitted or top-dose-only effect, or effect the other way; inactive = no such curve, though single readings can be large or run the other way.

assay: Quantitative High-Throughput drug screen in 47 multiple myeloma cell lines against the NCATS MIPE library collection: MMM1_PLB cell viability assay (AID 1918976); conditions: MMM1 myeloma cells viability, CellTiter-Glo, 48 h; series mostly up to 45.8 µM; viability (% of control): at the top concentration; also: nearly all actives have a fitted effect of over 35% in size
Description: PI: Beverly A. Mock Ph.D.
Laboratory of Cancer Biology and Genetics,
Center for Cancer Research, National Cancer Institute,
National Institute of Health, Bethesda, Maryland
Drug resistance and disease progression are common in multiple myeloma (MM) patients, underscoring the need for new therapeutic combinations. […] We hypothesized that effective combinations would reduce MYC expression and enhance p16 activity. […] These preclinical data identify potentially useful drug combinations for evaluation in drug-resistant MM and reveal potential mechanisms of combined drug sensitivity.
Described herein is the primary MIPE qHTS used to cherrypick compounds. Validated compounds were then further tested for potential synergistic activiy.
[1] Peat TJ, Gaikwad SM, Dubois W, Gyabaah-Kessie N, Zhang S, Gorjifard S, Phyo Z, Andres M, Hughitt VK, Simpson RM, Miller MA, Girvin AT, Taylor A, Williams D, D'Antonio N, Zhang Y, Rajagopalan A, Flietner E, Wilson K, Zhang X, Shinn P, Klumpp-Thomas C, McKnight C, Itkin Z, Chen L, Kazandijian D, Zhang J, Michalowski AM, Simmons JK, Keats J, Thomas CJ, Mock BA. Drug combinations identified by high-throughput screening promote cell cycle transition and upregulate Smad pathways in myeloma. Cancer Lett. 2023 Aug 1;568:216284. doi: 10.1016/j.canlet.2023.216284. Epub 2023 Jun 24. PMID: 37356470; PMCID: PMC10408729.
SEQUENCE No. (e.g., 1, 2, 3, etc.); […] (e.g., Cells, Incubation, Reagent, etc.); VALUE and DESCRIPTION.
1; Cells; 5 uL; white, solid bottom 1536-well Greiner assay plate.
2; Compounds; 23 nL; Kalypsis pin tool (Wako USA) equipped with a 1536-well pin head to transfer to the assay plates.
3; Incubation; 48 hours; 37C incubation.
4; Reagent;5uL; CellTiter Glo (Promega).
5; Detector; 425V; Luminescence; Viewlux PerkinElmer.
NOTES (numbers refer to Sequence numbers above)
1. The cell-based screening methods employed in this study were like those previously published. Briefly, the corresponding myeloma cell lines were screened in 1,536-well plates with 500 cells, 5-uL per well for inhibition of cell viability (assessed by measuring ATP levels with CellTiterGlo).
2. NCATS MIPE 4.0 library of approved and investigational drugs were added using the Kalypsis pin tool. Wells treated with DMSO only for 100% viability and media only for 0% viability were used as controls.
3. The assay plates were covered and incubated for 48 hours in a 37C, 5% CO2 incubator with controlled humidity.
4. After 48 hours, CellTilter-GloTM luminescent substrate mix (Promega) reagent was added to the assay plate and plates we incubated for 5 min at room temperature.
5. Signal was measured as median relative luminescence units on a ViewLux (PerkinElmer) multiplate reader.
[1] Heske CM, Davis MI, Baumgart JT, Wilson K, Gormally MV, Chen L, Zhang X, Ceribelli M, Duveau DY, Guha R, Ferrer M, Arnaldez FI, Ji J, Tran HL, Zhang Y, Mendoza A, Helman LJ, Thomas CJ. Matrix Screen Identifies Synergistic Combination of PARP Inhibitors and Nicotinamide Phosphoribosyltransferase (NAMPT) Inhibitors in Ewing Sarcoma. Clin Cancer Res. 2017 Dec 1;23(23):7301-7311. doi: 10.1158/1078-0432.CCR-17-1121. Epub 2017 Sep 12. PMID: 28899971; PMCID: PMC6636827.
Potency is read from the fitted curve at half-maximal effect.

Row | Compound | Potency | viability (% of control)
1 | COc1ccc(C2=N[C@H](c3ccc(Cl)cc3)[C@H](c3ccc(Cl)cc3)N2C(=O)N2CCNC(=O)C2)c(OC(C)C)c1 | 4.69 µM (active) | –
2 | O=C(O)COCCN1CCN(C(c2ccccc2)c2ccc(Cl)cc2)CC1 (stereo not given) | 14.8 µM (active) | –
3 | CC(C)NCC(O)COc1ccc(COCCOC(C)C)cc1 (stereo not given) | 7.43 µM (active) | –
4 | Cc1csc(NC(=O)c2sc3nc4c(c(C(F)(F)F)c3c2N)CCC4)n1 | – | 101%
5 | Nc1nc2ccc(OC(F)(F)F)cc2s1 | 23.5 µM (active) | –
6 | COc1cc(F)c(F)c(Nc2ccc(I)cc2F)c1NS(=O)(=O)C1(C[C@H](O)CO)CC1 | 2.64 µM (active) | –
7 | O=c1[nH]c(-c2ccc(C(F)(F)F)cc2)nc2c1CSCC2 | 7.43 µM (active) | –
8 | CC(C)(N)C(=O)N[C@H](COCc1ccccc1)C(=O)N1CCC2(CC1)CN(S(C)(=O)=O)c1ccccc12 | 23.5 µM (active) | –
9 | CCc1ccc(CCOc2ccc(CC3SC(=O)NC3=O)cc2)nc1 (stereo not given) | 8.33 µM (active) | –
10 | CN(C)c1ccc(C2Nc3ccc4ccccc4c3C3=C2C(=O)CC(C)(C)C3)cc1Br (stereo not given) | 14.8 µM (active) | –
11 | Cc1cccc(-c2nn(C(=S)Nc3ccccc3)cc2-c2ccnc3ccccc23)n1 | 16.6 µM (active) | –
12 | O=C1CCC(N2C(=O)c3ccccc3C2=O)C(=O)N1 (stereo not given) | 2.96 µM (active) | –
13 | CCCc1nn(C)c2c(=O)[nH]c(-c3cc(S(=O)(=O)N4CCN(C)CC4)ccc3OCC)nc12 | 23.5 µM (active) | –
14 | CC1(C)Cc2c(-c3ccccc3)c(-c3ccc(Cl)cc3)c(CC(=O)O)n2C1 | 20.9 µM (active) | –
15 | NC(=O)C1CCCc2c1[nH]c1ccc(Cl)cc21 (stereo not given) | 3.32 µM (active) | –
16 | CCC(=O)N[C@H]1CC[C@H](C(=O)N(C)c2ccc(-c3nc4ccccc4o3)cc2)C1 | 14.8 µM (active) | –
17 | O=C(Nc1cccnc1)N1CCC(Cc2cccc(Oc3ccc(C(F)(F)F)cn3)c2)CC1 | 10.5 µM (active) | –
18 | CNC(=O)c1ccc(C)c(-n2c(C)cc(OCc3ccc(F)cc3F)c(Br)c2=O)c1 | 18.7 µM (active) | –
19 | O=C(Nc1nc2ccccc2n1CCN1CCOCC1)c1cccc([N+](=O)[O-])c1 | 13.2 µM (active) | –
20 | Cc1c(CN2CCN(C(=O)C(C)C)CC2)sc2c(N3CCOCC3)nc(-c3cnc(N)nc3)nc12 | 0.0526 µM (active) | –

Row | Compound | Potency | viability (% of control)
21 | NC[C@H](O)c1ccc(O)c(O)c1 | 23.5 µM (active) | –
22 | COc1cccc2cc(-c3nc(C4CCC(C(=O)O)CC4)n4ncnc(N)c34)[nH]c12 (stereo not given) | 0.662 µM (active) | –
23 | CC(C)(Sc1ccc(CCN(CCCCC2CCCCC2)C(=O)NC2CCCCC2)cc1)C(=O)O | 18.7 µM (active) | –
24 | Cc1cc(SCc2sc(-c3ccc(C(F)(F)F)cc3)nc2C)ccc1OCC(=O)O | 5.26 µM (active) | –
25 | CC(C)C[C@H](NC(=O)[C@@H](O)[C@H](N)Cc1ccccc1)C(=O)O | 20.9 µM (active) | –
26 | COc1cc2c(cc1OC)CN(CCc1ccc(NC(=O)c3cccc4c(=O)c5cccc(OC)c5[nH]c34)cc1)CC2 | 20.9 µM (active) | –
27 | NCCCC(N)(C(=O)O)C(F)F (stereo not given) | 0.526 µM (active) | –
28 | NNCCc1ccccc1 | 5.9 µM (active) | –
29 | Cc1c(CCOc2ccc(C(=O)O)cc2)c2cc(Cl)ccc2n1C(c1ccccc1)c1ccccc1 | 14.8 µM (active) | –
30 | COc1cc2nccc(Oc3ccc(NC(=O)NC4CC4)c(Cl)c3)c2cc1C(N)=O | 2.35 µM (active) | –
31 | COc1ccc(-c2ccc3c(N4CCOC[C@H]4C)nc(N4CCOC[C@H]4C)nc3n2)cc1CO | 0.0105 µM (active) | –
32 | COc1ccc(COc2cc3oc(=O)c4cc(C(C)O)ccc4c3cc2OC)cc1 (stereo not given) | 18.7 µM (active) | –
33 | Cc1ccc(N(CC2=NCCN2)c2cccc(O)c2)cc1 | 2.96 µM (active) | –
34 | COc1ccc(-c2ccc3c(N4CCOCC4)nc(N4C[C@@H](C)O[C@@H](C)C4)nc3n2)cc1CO | 0.105 µM (active) | –
35 | CCOC(=O)N1CCC(=C2c3ccc(Cl)cc3CCc3cccnc32)CC1 | 23.5 µM (active) | –
36 | CN(C)C(=O)c1ccc(S(=O)(=O)c2ccc(NC(=O)[C@@](C)(O)C(F)(F)F)c(Cl)c2)cc1 | 8.33 µM (active) | –
37 | CCCn1c(=O)c2[nH]c(C34CC5CC3C[C@@H](C5)C4)nc2n(CCC)c1=O | 18.7 µM (active) | –
38 | Clc1ccc(Nc2nnc(Cc3ccncc3)c3ccccc23)cc1 | 18.7 µM (active) | –
39 | CO[C@@H]1[C@H](N(C)C(=O)c2ccccc2)C[C@H]2O[C@]1(C)n1c3ccccc3c3c4c(c5c6ccccc6n2c5c31)C(=O)NC4 | 2.64 µM (active) | –
40 | Nc1ncnc2nc(-c3ccc(N4CCOCC4)nc3)cc(-c3cccc(Br)c3)c12 | 11.8 µM (active) | –
